± gives the standard deviation.
Tests used:
Details in all cases: modulator concentration 10 µM
[1] = tested on: RAW-Dual (murine macrophage reporter line); test: NF-kB reporter (SEAP) activity fold change vs agonist alone; higher = enhanced NF-kB activity
Outline: (§1)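 Compound reached 10 μM final in each well by pin transfer, onto RAW-Dual murine macrophage reporter cells seeded at 50 000 per well in 384-well plates. After 1 hour at 37 °C, the cells were stimulated overnight with a PRR agonist. SEAP in the supernatant was read with QUANTI-Blue at 620 nm absorbance for NF-κB, and Lucia luciferase was read with QUANTI-Luc luminescence for IRF. Each signal was turned into fold change against the mean agonist-only control on the same plate, and two replicate plates were averaged with propagated errors.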

[2] = tested on: RAW-Dual (murine macrophage reporter line); test: IRF reporter (Lucia luciferase) activity fold change vs agonist alone; higher = enhanced IRF activity
Outline: as §1

[3] = tested on: RAW-Dual (murine macrophage reporter line); test: viability score (confluency relative to resting cells, overnight) (fraction); higher = more viable, active = viable (0.7 or more)
Outline: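 In 384-well plates, RAW-Dual macrophages received compound at a final 10 μM overnight. Two confluency masks were then made with IncuCyte software from IncuCyte images of all imaged wells. The viability score is defined as confluency relative to resting cells. Passing the cutoff required both masks to lie above 70% of resting cells.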

[4] = agonist: CpG ODN 1826 0.5 ug/mL

Row | SMILES | NF-kB reporter [1, 4] | NF-kB reporter ([1]; agonist: LPS 0.1 ug/mL) | NF-kB reporter ([1]; agonist: MPLA […]) | IRF reporter ([2]; agonist: 3'3'-cGAMP 10 ug/mL) | IRF reporter ([2]; agonist: LPS 0.1 ug/mL) | IRF reporter ([2]; agonist: MPLA […]) | viability score [3]
1 | COC(CNS(=O)(=O)c1ccccc1Cl)c1cccc(F)c1 (configuration not stated) | 1.21 ± 0.074 | 1.04 ± 0.078 | 1.08 ± 0.038 | 0.849 ± 0.045 | 1.03 ± 0.055 | 0.736 ± 0.12 | 0.995 (active)
2 | O=S1(=O)N=C(SCc2ccccc2)Nc2ccc(Cl)cc21 | 0.76 ± 0.059 | 0.913 ± 0.067 | 1.16 ± 0.11 | 0.718 ± 0.074 | 1.08 ± 0.12 | 1.11 ± 0.3 | 1.02 (active)
3 | COc1ccc(S(=O)(=O)NCc2ccnc(N3CCOCC3)n2)cc1Cl | 1.02 ± 0.052 | 1.02 ± 0.08 | 0.919 ± 0.1 | 1.07 ± 0.06 | 1.07 ± 0.079 | 1.08 ± 0.4 | 1 (active)
4 | O=C1C(=CNCCN2CCOCC2)C(C(F)(F)F)=NN1c1nc2ccccc2s1 | 0.967 ± 0.079 | 1.01 ± 0.056 | 0.863 ± 0.06 | 0.947 ± 0.044 | 1.32 ± 0.17 | 0.98 ± 0.065 | 1.01 (active)
5 | CN(C)CCN(Cc1ccccc1)Cc1cccc(Cl)c1 | 0.976 ± 0.057 | 0.928 ± 0.16 | 1.05 ± 0.044 | 0.838 ± 0.04 | 1.02 ± 0.048 | 0.87 ± 0.1 | 0.999 (active)
6 | O=C(CC1CC1)N1CCN(c2cc(C(F)(F)F)ncn2)CC1 | 0.929 ± 0.04 | 0.963 ± 0.081 | 1.29 ± 0.13 | 1.04 ± 0.091 | 1.04 ± 0.18 | 1.01 ± 0.43 | 1.01 (active)
7 | O=c1[nH]nc(Br)c(=O)[nH]1 | 1.04 ± 0.082 | 1.1 ± 0.09 | 0.969 ± 0.04 | 0.993 ± 0.11 | 1.03 ± 0.057 | 1.02 ± 0.086 | 0.992 (active)
8 | CCC1SC(=NN=Cc2cccc3ccccc23)NC1=O (configuration not stated) | 1.08 ± 0.14 | 0.974 ± 0.087 | 0.972 ± 0.044 | 0.92 ± 0.034 | 1.01 ± 0.085 | 0.974 ± 0.2 | 1 (active)
9 | O=C(NC(=S)NNc1ccccc1)c1cc2ccccc2oc1=O | 1.08 ± 0.23 | 1.16 ± 0.15 | 1.03 ± 0.11 | 0.861 ± 0.022 | 1.23 ± 0.16 | 1.12 ± 0.2 | 0.999 (active)
10 | O=C(CSc1ccc2ccccc2n1)NC1=NCCS1 | 0.89 ± 0.051 | 0.986 ± 0.062 | 0.972 ± 0.06 | 0.968 ± 0.033 | 1.2 ± 0.077 | 0.958 ± 0.23 | 1.01 (active)
11 | CC1=C(C(=O)Nc2cccc(C)n2)C(c2ccsc2)C2=C(CC(C)(C)CC2=O)N1 (configuration not stated) | 1.04 ± 0.16 | 1.02 ± 0.057 | 0.996 ± 0.059 | 0.954 ± 0.04 | 1.2 ± 0.086 | 0.979 ± 0.12 | 1.01 (active)
12 | Cl.O=C1Cc2cc(CCN3CCN(c4nsc5ccccc45)CC3)c(Cl)cc2N1 | 0.0947 ± 0.013 | 1.06 ± 0.24 | 0.85 ± 0.059 | 0.646 ± 0.027 | 1.24 ± 0.24 | 1.01 ± 0.076 | 0.983 (active)
13 | Cc1ccc(-n2nnc3c(=O)n(CC(=O)N4CC(C)OC(C)C4)cnc32)cc1Cl (configuration not stated) | 1.12 ± 0.096 | 1.09 ± 0.089 | 0.885 ± 0.047 | 1.09 ± 0.057 | 1.14 ± 0.079 | 1.14 ± 0.34 | 0.976 (active)
14 | O=C1Nc2ccc(Cl)cc2[C@@](C#CC2CC2)(C(F)(F)F)O1 | 0.352 ± 0.029 | 0.486 ± 0.024 | 0.631 ± 0.02 | 0.964 ± 0.056 | 0.715 ± 0.092 | 1.47 ± 0.2 | 0.114 (inactive)
15 | O=C(O)c1ccccc1N(Cc1ccccc1)S(=O)(=O)c1ccccc1 | 1.14 ± 0.13 | 1 ± 0.15 | 1.08 ± 0.061 | 0.965 ± 0.1 | 1.06 ± 0.072 | 0.938 ± 0.14 | 0.984 (active)
16 | CC12CCC3c4ccc(O)cc4CCC3C1CCC2OC(=O)CCC1CCCC1 (configuration not stated) | 1.02 ± 0.093 | 0.997 ± 0.09 | 0.867 ± 0.082 | 0.969 ± 0.03 | 1.15 ± 0.15 | 1.21 ± 0.14 | 0.98 (active)
17 | COc1cc(C2C(C(=O)c3ccccc3)=C(O)C(=O)N2c2cccnc2)ccc1O (configuration not stated) | 0.915 ± 0.14 | 0.595 ± 0.13 | 0.582 ± 0.1 | 0.758 ± 0.068 | 0.849 ± 0.074 | 0.785 ± 0.13 | 0.97 (active)
18 | CC1CCc2c(N3CCC(O)CC3)c(F)cc3c(=O)c(C(=O)O)cn1c23 (configuration not stated) | 0.975 ± 0.091 | 0.889 ± 0.051 | 0.992 ± 0.051 | 1.03 ± 0.077 | 0.897 ± 0.046 | 0.946 ± 0.11 | 0.995 (active)
19 | NC(=O)C1CCCN1c1ncccc1C(F)(F)F (configuration not stated) | 1.16 ± 0.068 | 1.09 ± 0.089 | 0.994 ± 0.028 | 1.01 ± 0.088 | 1.06 ± 0.063 | 1.01 ± 0.1 | 0.997 (active)
20 | Oc1ccc(N=Cc2ccccc2O)cc1 | 1.35 ± 0.17 | 1.24 ± 0.086 | 1.51 ± 0.1 | 0.491 ± 0.11 | 0.733 ± 0.043 | 0.839 ± 0.14 | 0.584 (inactive)
21 | O=C(N/N=C/c1ccc([N+](=O)[O-])o1)c1ccc(O)cc1 | 1.54 ± 0.21 | 2.63 ± 0.4 | 2.97 ± 0.26 | 1.01 ± 0.051 | 1.88 ± 0.34 | 1.43 ± 0.12 | 0.968 (active)
22 | CCCCC(=O)N(Cc1ccc(-c2ccccc2-c2nnn[nH]2)cc1)[C@H](C(=O)O)C(C)C [Prestw-1735] | 1.14 ± 0.14 | 0.992 ± 0.075 | 1.05 ± 0.029 | 0.687 ± 0.03 | 0.705 ± 0.04 | 0.645 ± 0.071 | 0.998 (active)
23 | CC(C(=O)N1CCN(S(=O)(=O)C2CC2)CC1)n1nc2c(cc1=O)CCC2 (configuration not stated) | 0.928 ± 0.086 | 1.06 ± 0.095 | 0.934 ± 0.082 | 0.977 ± 0.091 | 0.964 ± 0.1 | 0.904 ± 0.19 | 1.01 (active)
24 | Fc1ccc(CN2CCc3c([nH]c4ccccc34)C2)cc1 | 0.756 ± 0.07 | 0.707 ± 0.059 | 1.4 ± 0.12 | 0.64 ± 0.039 | 0.974 ± 0.091 | 2.77 ± 0.34 | 0.126 (inactive)
25 | Cc1c(C(=O)ON=C(N)c2ccncc2)cccc1[N+](=O)[O-] | 1.01 ± 0.08 | 0.996 ± 0.06 | 0.851 ± 0.069 | 0.421 ± 0.031 | 1.33 ± 0.099 | 1.23 ± 0.16 | 0.992 (active)
26 | CCSc1nnc(NC(=O)Cc2ccc([N+](=O)[O-])cc2)s1 | 1.04 ± 0.21 | 1.02 ± 0.085 | 0.96 ± 0.097 | 0.926 ± 0.026 | 1 ± 0.096 | 1.07 ± 0.12 | 1 (active)

Reference: the supplement of paper PMC10646978
